# From ChEMBL document CHEMBL1961873, “Compounds: GSK PKIS; Assays: Nanosyn kinase panel” (2012)
# Several values for one entry are separate records, joined by “and”; a condition that tells them apart may be missing. Equal values may be shown once.
# Tests used:
# [1] = target: Glycogen synthase kinase-3 beta (Homo sapiens) (UniProt P49841); conditions: at 1 µM;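 also: reported values are mean percent inhibition of GSK3B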
# [2] = target: Homeodomain-interacting protein kinase 1 (Homo sapiens) (UniProt Q86Z02); conditions: at 0.1 µM
# Chain of Homeodomain-interacting protein kinase 1 (Homo sapiens) (Q86Z02 whole entry, looked up): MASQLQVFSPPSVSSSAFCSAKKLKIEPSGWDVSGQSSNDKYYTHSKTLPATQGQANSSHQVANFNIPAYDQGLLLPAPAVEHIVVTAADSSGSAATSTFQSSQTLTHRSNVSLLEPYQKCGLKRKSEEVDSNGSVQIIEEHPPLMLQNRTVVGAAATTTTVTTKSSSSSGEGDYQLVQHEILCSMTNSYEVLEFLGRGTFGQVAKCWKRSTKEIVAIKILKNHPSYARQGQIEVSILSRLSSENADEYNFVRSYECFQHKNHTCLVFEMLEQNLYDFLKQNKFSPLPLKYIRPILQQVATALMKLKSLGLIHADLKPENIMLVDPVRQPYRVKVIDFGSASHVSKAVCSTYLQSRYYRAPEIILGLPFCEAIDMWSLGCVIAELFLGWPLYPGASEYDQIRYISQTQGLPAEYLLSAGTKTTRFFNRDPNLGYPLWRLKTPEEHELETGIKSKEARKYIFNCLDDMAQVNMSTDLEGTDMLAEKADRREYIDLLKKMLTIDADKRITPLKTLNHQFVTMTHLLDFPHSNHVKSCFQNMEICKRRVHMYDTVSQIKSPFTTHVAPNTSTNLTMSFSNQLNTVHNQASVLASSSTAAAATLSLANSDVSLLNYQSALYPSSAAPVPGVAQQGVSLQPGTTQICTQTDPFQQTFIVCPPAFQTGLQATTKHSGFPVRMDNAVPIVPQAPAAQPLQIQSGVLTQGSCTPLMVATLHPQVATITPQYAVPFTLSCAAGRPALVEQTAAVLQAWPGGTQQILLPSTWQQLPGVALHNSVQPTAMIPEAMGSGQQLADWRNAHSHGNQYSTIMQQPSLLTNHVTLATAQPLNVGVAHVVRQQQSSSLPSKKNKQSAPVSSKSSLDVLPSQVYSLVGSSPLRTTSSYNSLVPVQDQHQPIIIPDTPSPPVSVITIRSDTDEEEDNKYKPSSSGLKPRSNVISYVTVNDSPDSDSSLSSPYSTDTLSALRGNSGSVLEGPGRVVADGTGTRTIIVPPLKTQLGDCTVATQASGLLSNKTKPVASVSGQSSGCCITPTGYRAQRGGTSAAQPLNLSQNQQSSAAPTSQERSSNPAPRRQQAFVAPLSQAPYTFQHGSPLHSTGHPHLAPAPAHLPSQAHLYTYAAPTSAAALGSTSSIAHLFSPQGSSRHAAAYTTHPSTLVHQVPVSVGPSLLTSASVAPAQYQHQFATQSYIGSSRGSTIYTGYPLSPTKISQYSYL
# [3] = target: Homeodomain-interacting protein kinase 1 (Homo sapiens) (UniProt Q86Z02); conditions: at 1 µM
# [4] = target: T1, Homeodomain-interacting protein kinase 4 (Homo sapiens) (UniProt Q8NE63); conditions: at 0.1 µM
# T1 sequence (whole entry): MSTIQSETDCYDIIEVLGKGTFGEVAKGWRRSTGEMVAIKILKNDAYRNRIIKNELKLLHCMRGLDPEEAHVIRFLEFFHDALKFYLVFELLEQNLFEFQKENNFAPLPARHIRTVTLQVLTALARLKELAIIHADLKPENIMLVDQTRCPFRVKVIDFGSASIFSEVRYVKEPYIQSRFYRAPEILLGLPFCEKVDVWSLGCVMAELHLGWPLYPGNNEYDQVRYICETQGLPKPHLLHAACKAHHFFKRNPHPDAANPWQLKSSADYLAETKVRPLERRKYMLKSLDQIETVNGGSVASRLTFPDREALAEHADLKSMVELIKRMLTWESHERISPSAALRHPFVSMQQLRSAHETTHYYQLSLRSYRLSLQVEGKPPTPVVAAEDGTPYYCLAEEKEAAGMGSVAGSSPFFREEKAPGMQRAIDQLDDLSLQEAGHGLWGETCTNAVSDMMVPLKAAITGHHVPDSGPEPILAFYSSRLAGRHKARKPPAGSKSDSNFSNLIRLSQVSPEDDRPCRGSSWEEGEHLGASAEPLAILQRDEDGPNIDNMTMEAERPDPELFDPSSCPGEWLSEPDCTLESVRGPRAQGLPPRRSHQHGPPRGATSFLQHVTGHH
# [5] = target: T1, Homeodomain-interacting protein kinase 4 (Homo sapiens); conditions: at 1 µM
# [6] = target: Mitogen-activated protein kinase 9 (Homo sapiens) (UniProt P45984); conditions: at 0.1 µM
# Chain of Mitogen-activated protein kinase 9 (Homo sapiens) (P45984 whole entry, looked up): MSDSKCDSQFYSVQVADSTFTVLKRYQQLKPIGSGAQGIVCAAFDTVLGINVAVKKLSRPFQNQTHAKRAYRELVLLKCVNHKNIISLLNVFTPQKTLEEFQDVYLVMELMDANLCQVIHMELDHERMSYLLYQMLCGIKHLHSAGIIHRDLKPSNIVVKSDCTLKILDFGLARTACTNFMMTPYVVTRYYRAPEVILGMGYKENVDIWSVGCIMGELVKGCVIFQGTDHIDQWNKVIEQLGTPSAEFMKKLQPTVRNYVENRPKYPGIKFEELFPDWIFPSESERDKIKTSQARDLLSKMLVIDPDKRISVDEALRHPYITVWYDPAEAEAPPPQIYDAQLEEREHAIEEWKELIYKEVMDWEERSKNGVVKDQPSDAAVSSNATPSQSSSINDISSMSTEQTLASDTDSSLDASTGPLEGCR
# [7] = target: Mitogen-activated protein kinase 9 (Homo sapiens) (UniProt P45984); conditions: at 1 µM
# [8] = target: Mitogen-activated protein kinase 1 (Homo sapiens) (UniProt P28482); conditions: at 0.1 µM
# Chain of Mitogen-activated protein kinase 1 (Homo sapiens) (P28482 whole entry): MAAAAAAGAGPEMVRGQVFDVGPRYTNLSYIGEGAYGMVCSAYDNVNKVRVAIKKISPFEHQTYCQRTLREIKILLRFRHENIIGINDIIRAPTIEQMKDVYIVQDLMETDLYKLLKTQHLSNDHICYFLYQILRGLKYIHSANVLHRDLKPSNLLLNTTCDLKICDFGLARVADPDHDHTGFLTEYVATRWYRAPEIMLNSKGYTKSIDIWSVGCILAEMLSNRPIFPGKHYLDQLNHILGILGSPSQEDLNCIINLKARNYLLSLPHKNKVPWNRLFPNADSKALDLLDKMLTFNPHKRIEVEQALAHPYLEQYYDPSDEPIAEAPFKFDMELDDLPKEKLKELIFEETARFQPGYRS
# [9] = target: Mitogen-activated protein kinase 1 (Homo sapiens) (UniProt P28482); conditions: at 1 µM
# [10] = target: Mitogen-activated protein kinase 3 (Homo sapiens) (UniProt P27361); conditions: at 0.1 µM
# Chain of Mitogen-activated protein kinase 3 (Homo sapiens) (P27361 whole entry): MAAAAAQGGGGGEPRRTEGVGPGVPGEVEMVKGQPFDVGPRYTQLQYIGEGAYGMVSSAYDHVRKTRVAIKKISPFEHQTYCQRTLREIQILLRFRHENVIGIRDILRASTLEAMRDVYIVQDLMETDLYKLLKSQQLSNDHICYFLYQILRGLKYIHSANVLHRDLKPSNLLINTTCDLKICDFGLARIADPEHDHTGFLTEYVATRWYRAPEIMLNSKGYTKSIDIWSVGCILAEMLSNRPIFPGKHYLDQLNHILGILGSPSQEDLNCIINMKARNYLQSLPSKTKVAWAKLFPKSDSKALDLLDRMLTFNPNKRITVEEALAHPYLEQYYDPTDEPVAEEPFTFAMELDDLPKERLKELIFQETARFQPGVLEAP
# [11] = target: Mitogen-activated protein kinase 3 (Homo sapiens) (UniProt P27361); conditions: at 1 µM
# [12] = target: SRSF protein kinase 3 (Homo sapiens) (UniProt Q9UPE1); conditions: at 0.1 µM
# Chain of SRSF protein kinase 3 (Homo sapiens) (Q9UPE1 whole entry): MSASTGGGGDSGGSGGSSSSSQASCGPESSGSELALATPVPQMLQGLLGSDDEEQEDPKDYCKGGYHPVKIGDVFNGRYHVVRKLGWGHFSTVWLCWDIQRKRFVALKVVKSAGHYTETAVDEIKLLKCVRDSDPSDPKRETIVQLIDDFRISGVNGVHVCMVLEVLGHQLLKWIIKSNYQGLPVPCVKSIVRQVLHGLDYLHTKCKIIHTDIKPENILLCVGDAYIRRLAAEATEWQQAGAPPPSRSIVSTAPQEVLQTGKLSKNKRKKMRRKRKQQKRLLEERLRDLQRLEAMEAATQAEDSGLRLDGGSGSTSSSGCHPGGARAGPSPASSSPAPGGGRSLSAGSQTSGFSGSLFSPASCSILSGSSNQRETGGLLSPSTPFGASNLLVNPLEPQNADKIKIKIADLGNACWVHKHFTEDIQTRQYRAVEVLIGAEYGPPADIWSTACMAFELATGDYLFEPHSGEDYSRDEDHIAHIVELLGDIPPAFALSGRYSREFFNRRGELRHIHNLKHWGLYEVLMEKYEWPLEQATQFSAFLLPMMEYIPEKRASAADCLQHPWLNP
# [13] = target: SRSF protein kinase 3 (Homo sapiens) (UniProt Q9UPE1); conditions: at 1 µM
# [14] = target: Mitogen-activated protein kinase 14 (Homo sapiens) (UniProt Q16539); conditions: at 0.1 µM
# Chain of Mitogen-activated protein kinase 14 (Homo sapiens) (Q16539 whole entry): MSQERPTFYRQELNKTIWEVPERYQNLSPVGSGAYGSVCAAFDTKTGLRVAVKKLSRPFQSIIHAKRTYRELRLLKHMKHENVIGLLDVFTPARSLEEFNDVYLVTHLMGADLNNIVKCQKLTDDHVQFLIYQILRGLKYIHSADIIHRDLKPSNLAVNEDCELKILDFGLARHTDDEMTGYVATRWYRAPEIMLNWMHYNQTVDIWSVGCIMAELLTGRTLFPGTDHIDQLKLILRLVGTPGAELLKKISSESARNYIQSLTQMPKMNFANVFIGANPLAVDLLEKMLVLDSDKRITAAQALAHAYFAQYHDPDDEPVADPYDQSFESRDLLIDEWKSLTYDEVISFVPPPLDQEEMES
# [15] = target: Mitogen-activated protein kinase 14 (Homo sapiens) (UniProt Q16539); conditions: at 1 µM
# [16] = target: Mitogen-activated protein kinase 11 (Homo sapiens) (UniProt Q15759); conditions: at 0.1 µM
# Chain of Mitogen-activated protein kinase 11 (Homo sapiens) (Q15759 whole entry): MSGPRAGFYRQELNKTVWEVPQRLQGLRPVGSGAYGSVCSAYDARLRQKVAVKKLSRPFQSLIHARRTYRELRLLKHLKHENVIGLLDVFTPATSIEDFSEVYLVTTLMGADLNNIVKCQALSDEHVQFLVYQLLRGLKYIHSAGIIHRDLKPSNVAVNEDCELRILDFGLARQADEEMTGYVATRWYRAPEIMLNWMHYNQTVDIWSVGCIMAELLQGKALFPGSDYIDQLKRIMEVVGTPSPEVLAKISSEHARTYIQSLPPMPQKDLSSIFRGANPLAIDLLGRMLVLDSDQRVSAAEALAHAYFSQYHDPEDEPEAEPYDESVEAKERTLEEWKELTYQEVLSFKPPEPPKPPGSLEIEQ
# [17] = target: Mitogen-activated protein kinase 11 (Homo sapiens) (UniProt Q15759); conditions: at 1 µM
# [18] = target: T2, Mitogen-activated protein kinase 13 (Homo sapiens) (UniProt O15264); conditions: at 0.1 µM
# T2 sequence (whole entry): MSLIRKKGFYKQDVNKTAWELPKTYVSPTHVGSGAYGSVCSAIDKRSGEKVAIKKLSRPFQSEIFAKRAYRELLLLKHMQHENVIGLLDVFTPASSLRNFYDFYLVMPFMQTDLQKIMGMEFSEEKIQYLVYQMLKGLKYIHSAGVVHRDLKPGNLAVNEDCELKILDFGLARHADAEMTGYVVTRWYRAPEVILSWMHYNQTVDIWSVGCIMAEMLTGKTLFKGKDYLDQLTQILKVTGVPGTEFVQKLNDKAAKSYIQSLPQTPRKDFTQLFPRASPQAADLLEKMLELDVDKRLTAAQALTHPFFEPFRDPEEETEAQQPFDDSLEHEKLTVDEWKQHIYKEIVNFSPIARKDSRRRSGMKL
# [19] = target: T2, Mitogen-activated protein kinase 13 (Homo sapiens); conditions: at 1 µM
# [20] = target: T3, Mitogen-activated protein kinase 12 (Homo sapiens) (UniProt P53778); conditions: at 0.1 µM
# T3 sequence (whole entry): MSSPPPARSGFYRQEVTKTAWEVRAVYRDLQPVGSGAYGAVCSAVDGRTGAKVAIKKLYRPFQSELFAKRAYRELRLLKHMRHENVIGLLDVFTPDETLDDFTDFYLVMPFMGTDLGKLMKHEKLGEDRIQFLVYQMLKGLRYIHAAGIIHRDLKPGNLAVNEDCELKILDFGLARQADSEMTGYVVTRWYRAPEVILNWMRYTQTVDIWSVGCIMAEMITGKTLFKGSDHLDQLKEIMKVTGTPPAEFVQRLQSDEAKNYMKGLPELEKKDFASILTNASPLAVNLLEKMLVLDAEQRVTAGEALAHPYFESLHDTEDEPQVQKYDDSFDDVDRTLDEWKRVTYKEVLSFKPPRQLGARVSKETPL
# Chain of Glycogen synthase kinase-3 beta (Homo sapiens) (P49841 whole entry, looked up): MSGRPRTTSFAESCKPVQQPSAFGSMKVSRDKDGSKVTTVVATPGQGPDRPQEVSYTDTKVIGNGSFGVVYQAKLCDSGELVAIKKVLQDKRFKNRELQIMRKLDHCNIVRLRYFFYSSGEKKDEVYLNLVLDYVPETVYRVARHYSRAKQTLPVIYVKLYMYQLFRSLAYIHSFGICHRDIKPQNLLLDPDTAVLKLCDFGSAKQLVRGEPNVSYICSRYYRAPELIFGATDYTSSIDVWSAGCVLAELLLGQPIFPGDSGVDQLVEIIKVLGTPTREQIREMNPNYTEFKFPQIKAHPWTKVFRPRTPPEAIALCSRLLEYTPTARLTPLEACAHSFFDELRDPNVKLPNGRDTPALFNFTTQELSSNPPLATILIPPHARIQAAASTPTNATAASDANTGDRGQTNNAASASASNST
Compound,inhibition [1],inhibition [2],inhibition [3],inhibition [4],inhibition [5],inhibition [6],inhibition [7],inhibition [8],inhibition [9],inhibition [10],inhibition [11],inhibition [12],inhibition [13],inhibition [14],inhibition [15],inhibition [16],inhibition [17],inhibition [18],inhibition [19],inhibition [20]
COc1cc2c(cc1Nc1nc(Nc3cccc(F)c3C(N)=O)c3cc[nH]c3n1)N(C(=O)CN1CCN(C(C)C)CC1)CC2,3.89%,0.07%,21.8%,3.33%,15.4%,3.04%,18.2%,2.66%,7.45%,2.64%,3.92%,4.88%,0.53%,5.02%,6.81%,2.96%,3.23%,0.14%,2.89%,1.49%
COc1ccc2ncn(-c3cc(O[C@H](C)c4ccccc4C(F)(F)F)c(C(N)=O)s3)c2c1,4.75%,-2.12%,2.1%,-0.89%,3.28%,0.32%,-1.29%,-1.88%,-0.49%,-0.86%,0.26%,-1.14%,-0.79%,-5.71%,0.3%,-0.35%,0.3%,-0.27%,-1.08%,0.21%
Cc1cc(O)cc(C)c1/C=C/c1cncc(C(N)=O)c1,1.95%,0.55%,3.38%,0.22%,1.54%,1.69%,2.53%,1.25%,2.53%,0.31%,2.77%,1.7%,1.04%,4.9%,6.5%,0.52%,0.8%,2.3%,1.36%,1.1%
COC(=O)Nc1nc2ccc(Oc3ccc(NC(=O)Nc4cc(C(F)(F)F)ccc4F)cc3)cc2s1,5.68%,-1.19%,0.81%,6.92%,33.5%,-0.14%,3.25%,-1.09%,0.7%,0.14%,-0.75%,0.81%,9.68%,18.9%,63.7%,7.18%,51.5%,0.05%,0.18%,0.98%
COC(=O)Nc1nc2cc(Oc3ccc(NC(=O)Nc4ccccc4)cc3)ccc2[nH]1,8.21%,0.47%,2.14%,3.11%,2.22%,3.28%,3%,4.54%,2.22%,4.71%,4.97%,-2.65%,1.09%,1.53%,6.62%,3.05%,8.13%,-0.27%,1.34%,3.43%
CN(C)CCNC(=O)Nc1ccc(N(C)c2ccnc(Nc3ccc(CS(C)(=O)=O)cc3)n2)cc1,4.47%,0.8%,4.6%,0.19%,3.28%,4.37%,5.22%,5.77%,4.8%,2.98%,1.29%,1.45%,-2.85%,2.66%,7.04%,2.16%,2.52%,1.99%,3.74%,-0.76%
COc1cc(N2CCN(C(C)C)CC2)ccc1Nc1nc(Nc2cccc(F)c2C(=O)O)c2cc[nH]c2n1,6.19%,4.97%,23.6%,5.89%,22.7%,26.4%,72.5%,5.18%,6.34%,5.83%,5.94%,-1.11%,3.96%,6.33%,9.12%,3.15%,5.38%,4.97%,4.09%,0.95%
CC(C)c1ccc(-c2cc(-c3c[nH]nc3-c3ccccn3)ccn2)cc1,3.51%,-2.26%,0.99%,0.13%,3.76%,0.51%,2.5%,-0.73%,2.22%,0.86%,-2.17%,-1.14%,0.11%,5.48%,15.8%,1.06%,8.12%,5.51%,0.87%,0.13%
NS(=O)(=O)c1ccc(N/N=C2\C(=O)Nc3ccc(C(=O)NCc4ccncc4)cc32)cc1,77.1%,10.9%,42.5%,12.2%,45.9%,2.55%,8.96%,14.9%,55.3%,5.64%,26.3%,-1.39%,2.17%,6.35%,6.05%,4.53%,9.75%,1.65%,4.79%,-1.11%
CCS(=O)(=O)c1ccc(OC)c(Nc2ncc(-c3cccc(F)c3)o2)c1,4.08%,1.26%,23.8%,4.37%,30%,7.66%,7.11%,6.33%,7.09%,4.68%,5.09%,-2.3%,0.15%,13.4%,14.9%,4.8%,7.52%,5.58%,5.36%,3.31%
Nc1nonc1-c1nc2cnccc2n1C1CC1,68.1% and 62.1%,0.55% and 0.39%,17.3% and 12.3%,3.8% and -0.76%,11.1% and 7.82%,3.59% and 0.44%,6.52% and 2.72%,3.14% and 2.36%,7.51% and 3.94%,4.9% and 2.96%,4.99% and 3.59%,-0.3% and -0.76%,-1.03% and 0.65%,9.91% and 3.52%,9.15% and 7.62%,3.95% and 1.62%,6.89% and 0.76%,3.43% and 4.51%,6.86% and 5.08%,3.64% and 2.61%
CNC(=O)c1cncc(/C=C/c2ccccc2C)c1,10.8%,2.37%,3.05%,3.2%,3.78%,3.59%,5.08%,7.05%,5.85%,4.41%,4.66%,-0.87%,3.21%,3.76%,6.09%,4.82%,7.21%,4.01%,3.77%,1.29%
CS(=O)(=O)Nc1ccc(-c2cc(-c3ccccc3)cc(C(N)=O)c2N)cc1,3.26%,-3.53%,2.26%,0.57%,2.28%,0.94%,1.19%,4.56%,2.91%,2.82%,2.24%,-1.51%,-0.01%,1.19%,0.84%,1.8%,0.17%,1.96%,0.64%,0.99%
Fc1ccc(Nc2nccc(-c3c(-c4ccc(C(F)(F)F)cc4)nn4ncccc34)n2)cc1F,3.82%,0.15%,4.43%,0.47%,3.47%,1.98%,3.63%,3.91%,4.05%,1.81%,-0.07%,0.64%,0.08%,1.53%,8.46%,1.28%,3.29%,-4.93%,4.25%,5.22%
